Assay [1] concerns Klebsiella pneumoniae. The note with it: Concentration 32 ug.mL-1;; ASSAY_TEST Inhibition of Bacterial Growth; detection method Absorption (OD600); MEDIA CAMHB; plate type 384well; NBS; CORNING #3640; time 18 hr.
Assay [2] deals with Candida albicans. The settings on record: Concentration 32 ug.mL-1; ASSAY_TEST Inhibition of Fungal Growth; detection method Absorption (OD530).
For assay [3], the system named is Cryptococcus neoformans. The settings on record: Concentration 32 ug.mL-1; ASSAY_TEST Inhibition of Fungal Growth; detection method Resazurin; Absorption (OD600-OD570); plate type 384well; NBS; CORNING #3640.

Potency and affinity values are given separately.

Turning to `COc1ccc(CNC(=O)Cn2nc3c4cc(-c5ccc(OC)cc5)nn4ccn3c2=O)cc1`, the Inhibition was 9.14% in assay [1], -2.24% in assay [2] and -14.67% in assay [3].

Consider `O=C(CSc1nnc2c(=O)n(Cc3ccc(F)cc3)ccn12)NC1CCCC1`, for which the Inhibition in assay [1] was 8.75%; in assay [2], 5.19%; in assay [3] it was -22.84%.

As for `Cc1cccc(C)c1NC(=O)Cn1nc2c3cc(-c4ccc(Cl)cc4)nn3ccn2c1=O`, the Inhibition is listed as 6.6% in assay [1], -0.5% in assay [2] and -16.41% in assay [3].

For `O=C(CSc1nnc2c(=O)n(-c3ccccc3)ccn12)Nc1ccc(Br)cc1F`, the Inhibition is 1.03% in assay [1], 2.95% in assay [2] and -12.46% in assay [3].

Consider `Cc1ccc(CNC(=O)c2ccc3nn(CC(=O)Nc4ccc(C(F)(F)F)cc4)c(=O)n3c2)cc1`, for which the Inhibition is listed as 8.75% in assay [1], 7.7% in assay [2] and -15.23% in assay [3].

Regarding `Cc1ccc(NC(=O)Cn2nc3c(Oc4ccccc4Cl)nccn3c2=O)cc1F`, the figures for the Inhibition in assay [1], in assay [2] and in assay [3] were 12.22%, 0.49% and -9.07%, respectively.

On to `CC(C)c1ccc(N(Cc2cccc(Cl)c2)S(=O)(=O)c2cccn3cnnc23)cc1`, for which the figures for the Inhibition in assay [1], in assay [2] and in assay [3] were -3.32%, 3.48% and -7.96%, respectively.

On to `Cc1ccc(Sc2nccn3c(=O)n(CC(=O)N4CCN(c5ccccc5)CC4)nc23)c(C)c1`, for which the Inhibition is given as 2.5% in assay [1], 3.52% in assay [2] and -7.85% in assay [3].

Consider `COc1cccc(CSc2nnc3c(=O)n(-c4ccccc4OC)ccn23)c1`, for which the results for the Inhibition in assay [1], in assay [2] and in assay [3] were 6.64%, 1.36% and -5.34%, respectively.

Regarding `O=c1c2nn(Cc3cccc(Cl)c3)c(=O)n2ccn1-c1ccccc1`, the Inhibition in assay [1] is reported as 1.75%; in assay [2], 6.73%; in assay [3] it was -10.03%.
